DAX1 inh-1 – blocks DAX1 repression of SF-1 activated StAR promoter. HEK293T StAR-luciferase reporter, SF-1/DAX-1 repression relief. inhibition, % at 6.8 µM. AID 652010. hit rate 1.1% among 370,000;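 active = inhibition above the mean over all tested compounds plus 3 SD, cut at about 3.6% in these data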;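 note: 0% = DAX-1 cells with DMSO and 100% = cells lacking DAX-1 with DMSO; higher inhibition means more luminescence from relief of DAX-1 repression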
DAX1 inh-2 – inhibitors of human orphan nuclear receptor DAX1 (NR0B1). P51843. inhibition, % at 6.75 µM. hit rate 0.99% among 340,000. HEK293 Gal4-DAX1 luciferase reporter, luminescence;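 active = inhibition above the mean over all tested compounds plus 3 SD, cut at about 4.2% in these data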;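 note: 0% = DAX1-transfected cells with DMSO and 100% = empty-vector control cells with DMSO; inhibition shows as a rise in luminescence from relieved DAX1 repression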
hgDAF-12 ag – agonists of H. glycines DAF-12 nuclear receptor; HEK293 GAL4-hgDAF12 UAS-luciferase reporter, agonist luminescence; normalized to butyrate control; activation, % at 6.8 µM; hit rate 1.8% among 370,000; AID 687014;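 active = activation above a cutoff set at the mean of all screened compounds plus 3 SD, cut at about 10% in these data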;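 note: 0% = DMSO wells and 100% = sodium butyrate wells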
ssDAF12 agonist – activators of S. stercoralis DAF-12 nuclear receptor | HEK293 ssDAF-12/GRIP1 lit1-tk-luc reporter, luminescence; % of 3 µM dafachronic acid response | activation, % at 6.8 µM | hit rate 1% among 370,000;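 active = activation above the mean over all tested compounds plus 3 SD, cut at about 0.9% in these data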;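 note: 0% = DMSO-only wells and 100% = 3 µM delta7-dafachronic acid wells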
AHR act – activates the human aryl hydrocarbon receptor; P35869; AHR-responsive luciferase reporter cells, luminescence; activation, % at 5 µM; hit rate 2.5% among 320,000; AID 2796; in the data active = activation above about 47%;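 note: 0% = vehicle wells and 100% = reference agonist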
Target sequence (P35869 whole entry, looked up): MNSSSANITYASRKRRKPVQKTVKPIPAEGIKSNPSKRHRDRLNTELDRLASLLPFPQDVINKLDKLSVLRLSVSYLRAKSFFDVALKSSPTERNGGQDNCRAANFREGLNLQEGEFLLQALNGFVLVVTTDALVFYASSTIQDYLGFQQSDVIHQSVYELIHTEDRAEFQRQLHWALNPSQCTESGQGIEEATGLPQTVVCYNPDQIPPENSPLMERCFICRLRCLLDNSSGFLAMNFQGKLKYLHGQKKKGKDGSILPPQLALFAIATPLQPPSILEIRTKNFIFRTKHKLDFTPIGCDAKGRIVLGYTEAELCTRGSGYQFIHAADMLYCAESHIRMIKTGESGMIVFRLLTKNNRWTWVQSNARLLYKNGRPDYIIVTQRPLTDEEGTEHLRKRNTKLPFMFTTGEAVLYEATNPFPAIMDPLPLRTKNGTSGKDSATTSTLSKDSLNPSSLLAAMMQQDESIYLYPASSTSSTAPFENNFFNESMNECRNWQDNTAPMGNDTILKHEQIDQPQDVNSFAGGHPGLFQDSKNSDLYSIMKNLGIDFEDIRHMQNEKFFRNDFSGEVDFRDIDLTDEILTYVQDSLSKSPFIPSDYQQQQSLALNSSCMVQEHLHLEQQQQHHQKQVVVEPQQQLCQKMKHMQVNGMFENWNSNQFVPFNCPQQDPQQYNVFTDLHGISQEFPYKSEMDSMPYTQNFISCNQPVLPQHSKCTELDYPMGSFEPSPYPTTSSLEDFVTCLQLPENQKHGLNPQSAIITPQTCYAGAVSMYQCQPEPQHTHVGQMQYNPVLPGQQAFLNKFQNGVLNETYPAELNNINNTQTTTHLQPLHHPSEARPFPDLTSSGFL
hcDAF-12 act – activators of H. contortus DAF-12 nuclear receptor; HEK293 hcDAF-12 lit1-tk-luc reporter, luminescence; 0% DMSO, 100% Δ7-dafachronic acid; activation, % at 6.8 µM; hit rate 1.4% among 370,000;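 active = activation above the mean of all tested compounds plus 3 SD, cut at about 5.5% in these data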;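 note: 100% = response to 3 µM Δ7-dafachronic acid high control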
Starred values were filed as active, the others as inactive; . = no result shown. An excerpt weighted towards active compounds, which were near 5.7% of everything screened.

SMILES	DAX1 inh-1	DAX1 inh-2	hgDAF-12 ag	ssDAF12 agonist	AHR act	hcDAF-12 act
N#Cc1ccc(OCC(=O)Nc2nc(-c3cccnc3)cs2)cc1	1	-1	1	0	49*	0
Cc1ccccc1-c1noc(-c2cccs2)n1	0	0	2	-1	19	4
Cc1ccc2nc(=O)c(NNc3ccccc3)cnc2c1	1	0	6	1.0*	45	0
COc1ccc(C)cc1NC(=O)c1cccc(C(=O)Nc2cc(C)ccc2OC)c1	0	2	-2	-1	4	0
Cc1nc(-c2ccccc2)nc2[nH]c(-c3ccccc3)cc(=O)c12	0	-1	-1	-1	69*	0
COc1ccc(-c2csc(C(C)(O)c3ccccc3)n2)cc1OC (configuration not stated)	0	.	1	-2	.	-1
CCOc1ccc(S(=O)(=O)Nc2ccc(C(=O)N/N=C(\C)c3ccc(-n4ccnc4)cc3)cc2)cc1	-1	-1	1	-1	54*	-1
O=C(Cc1c[nH]c2ccccc12)Nc1ccc(Nc2cccnc2)c(-c2ccc(F)c(F)c2)c1	-3	.	-6	-1	.	0
CCC1CCc2c([nH]c3ccccc3c2=O)O1 (configuration not stated)	0	4	0	0	10	0
O=C(NNC(=S)NCCc1ccccc1)c1ccc(Br)s1	0	1	0	0	1	1
Cc1cc(C)n(CC(O)COc2ccccc2C(=O)Nc2ccccc2)n1 (configuration not stated)	-1	-1	-1	-1	2	-1
CCn1c(NC(=O)C2CCCCC2)nc2ccccc21	0	1	0	0	1	-1
COC(=O)[C@@]1(Cc2ccc(F)cc2)[C@H]2c3cc(C(=O)N4CCCC4)n(C)c3C[C@H]2CN1C(=O)c1ccccc1	-1	.	-2	-1	.	-3
COc1ccc(OC)c(NC(=S)N(CCc2c(C)[nH]c3ccccc23)Cc2cccs2)c1	-2	0	0	-2	50*	1
O=C(Nc1cccc(Cl)c1)c1csc([C@H]2C[C@H](O)[C@@H](CO)O2)n1	3	.	11*	0	.	5
Cc1cccc(C)c1NC(=O)CNC(=O)CCC(=O)N1CCOCC1	3.7*	-1	2	-1	0	1
O=C(N/N=C1\CCCCc2ccccc21)c1ccccn1	3	1	12*	1	2	1
COC(=O)C1=C(C)NC2=C(C(=O)CC(C)(C)C2)C1c1ccsc1 (configuration not stated)	-1	-1	1	-2	1	0
O=C(N/N=C/c1ccc2c(c1)OCO2)C1CC1	1	1	5	-1	67*	0
O=C(NCC(O)c1ccc([N+](=O)[O-])cc1)Nc1ccccc1 (configuration not stated)	0	-1	0	0	3	-1
Cc1cc(C)c2cc(C(=O)N3CCC(N4CCCCC4)CC3)[nH]c2c1	4.3*	1	2	-1	10	0
Cc1nc2c(C)cccn2c1/C(O)=C1\C(=O)C(=O)N(CCN(C)C)C1c1ccccc1 (configuration not stated)	0	5.8*	-1	1.0*	0	-2
Nc1ccccc1Sc1ccc(C(=O)c2ccccc2C(=O)O)cc1[N+](=O)[O-]	1	2	2	-1	2	0
COCCNC(=O)CCC(=O)NNc1nc2ccccc2c2nc(-c3ccccc3)nn12	0	0	0	-1	60*	2
CC1CC(Nc2ccccc2N)=CC(=O)O1 (configuration not stated)	2	3	10	0	11	5.8*
SMILES	DAX1 inh-1	DAX1 inh-2	hgDAF-12 ag	ssDAF12 agonist	AHR act	hcDAF-12 act
O=C(Nc1ccc(N=Nc2ccccc2)cc1)c1ccc(Cl)cc1Cl	1	0	2	-1	-3	0
Fc1ccccc1NC(=S)N1CCC(c2ccccc2)C1 (configuration not stated)	1	0	3	0	2	2
CCOC(=O)c1cc(C(=O)OCC)c(=O)[nH]c1SCc1ccccc1	0	-1	3	-1	0	0
O=C(Oc1ccccc1)c1ccc(NC(=O)c2ccco2)cc1	0	-1	5	-1	0	0
C/C(=N\O)c1ccc2[nH]ccc2c1	1	1	4	-1	8	-1
Cc1cccc(C)c1NC(=O)C(c1ccncc1)n1c(=O)c(-c2ccco2)nc2ccccc21 (configuration not stated)	2	.	5	2.1*	.	5
Cc1cccc(NC(=O)C(=O)NCc2ccccn2)c1	2	4.3*	10	-1	3	0
COc1ccc(C(=O)OCc2ccccc2C#N)cc1S(=O)(=O)N1CCOCC1	-1	0	-3	-1	.	-2
Cn1cc(C(=O)Nc2ccc3c(c2)CCC3)cn1	2	2	8	0	37	1
COc1ccc(C#Cc2c(-c3ccsc3)oc3ccc(N4CCOCC4)cc23)cc1	0	1	1	-1	70*	-1
O=C(CSc1ccccc1)N1CCN(S(=O)(=O)c2ccccc2)CC1	-1	1	-1	-1	-5	-1
CCOc1ccc2nc(N3CCC(C(=O)NCCCN4CCOCC4)CC3)sc2c1	0	2	12*	-1	3	2
COc1ccccc1NC(=O)C1=C(C)NC(=O)NC1c1ccccc1[N+](=O)[O-] (configuration not stated)	0	0	1	0	71*	3
CCCN1CCN(CC(=O)Nc2nc3ccccc3s2)CC1	0	2	2	1.2*	.	6
O=C(NC1CCCC1)C(C1CC1)n1c(C2CC2)nc2ccccc21 (configuration not stated)	2	.	5	1.6*	.	1
COc1ccc(-c2c(C)nc3c(-c4ccsc4)cnn3c2N)cc1	2	5.2*	7	-1	16	3
Cc1csc(N/N=C\c2cccnc2)n1	0	-1	4	0	10	5
COC(=O)c1ccc(C)c(NC(=O)CN(c2cc(OC)ccc2OC)S(C)(=O)=O)c1	4.2*	1	4	-1	-1	-1
COc1ccc2c(c1)S/C(=C\C(=O)c1ccncc1)N2C	1	2	12*	0	-5	1
Cc1nc(Nc2ccccc2)sc1C(=O)c1ccc(F)cc1	0	1	1	-1	7	-1
Cc1ccc(NC(=S)Nc2ccc(OC(F)F)c(Cl)c2)cc1F	0	0	-4	0	-1	-1
COc1cc(/C=N\Nc2nc3ccccc3[nH]2)cc(OC)c1OC	-3	-2	-10	-2	50*	-6
COc1ccc(-c2nc3c4ccccc4ccn3c2CN2CCOCC2)cc1OC	1	-1	6	-1	58*	1
CN(C)CCCNC(=O)C[C@H]1C[C@H](C(=O)N2CCOCC2)[C@@]2(CCC3CCCC3)c3[nH]c4cc(-c5ccco5)ccc4c3CCN2C1=O	0	0	1	-1	.	-1

Screens: PubChem BioAssay, The Scripps Research Institute Molecular Screening Center
